Screening data (PubChem BioAssay)
Bcl-2 Bim block: inhibitors of Bim-Bcl-2 binding, primary screen, biochemical, multiplexed, human Bcl-2 family; Bead-based flow cytometry, Bim peptide-Bcl-2 binding; 190,000 tested, 0.06% active; inhibition, % at 10 µM; Apoptosis regulator Bcl-2 (Homo sapiens), P10415; in the data active = inhibition above about 40%;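 note: 0% = no compound wells with probe peptide and 100% = reference peptide inhibitor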
Bfl-1 Bim block: inhibitors of Bim binding to Bfl-1, primary screen, biochemical, multiplexed, bead-based flow cytometry | 190,000 tested, 0.12% active | Bim-Bfl-1 binding inhibition | inhibition, % at 10 µM | Bcl-2-related protein A1 (Homo sapiens), Q16548;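 note: 0% = wells without compound plus tracer and 100% = blocker peptide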
Bcl-XL Bim block: inhibitors of Bim-Bcl-XL binding, primary screen, biochemical, multiplexed, bead flow cytometry, human Bcl-XL; 190,000 tested, 0.04% active; Bim peptide-Bcl-XL binding, fluorescence; inhibition, % at 10 µM; AID 1007, 2008
Bim-Bcl-W: inhibitors of Bim binding to Bcl-W, primary screen, biochemical, multiplexed, bead-based flow cytometry; 190,000 tested, 0.02% active; inhibition, % at 10 µM; Bcl-2-like protein 2 (Homo sapiens), Q92843; Bim peptide-Bcl-W binding;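 note: 0% = bound tracer without compound and 100% = peptide blocker; higher means less fluorescent Bim peptide bound to Bcl-W beads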
Bcl-B Bim block: inhibitors of Bim-Bcl-B binding, primary screen, biochemical, multiplexed, human Bcl-2 family. bead-based flow cytometry, Bim peptide-Bcl-B binding. Bcl-2-like protein 10 (Homo sapiens), Q9HD36. 190,000 tested, 0.073% active. inhibition, % at 10 µM;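 note: 0% = tracer peptide without compound and 100% = reference inhibitor peptide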
Wee1 stabilizer: Wee1 degradation inhibitors, primary screen, cell-based, HeLa, Wee1K328M-luciferase, luminescence; HeLa Luc-Wee1K328M stability; 100% = proteasome inhibitor MG132 effect; reporter increase, % at 5 µM; 220,000 tested, 1.2% active;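 active = activation above the mean of all tested compounds plus 3 SD, set per screening run, cut at about 8.8% in these data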;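 note: cells exposed to compound for 20 h before luminescence read; 0% = DMSO alone and 100% = MG132 at 30 µM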
Target sequence (P30291 whole entry K328M): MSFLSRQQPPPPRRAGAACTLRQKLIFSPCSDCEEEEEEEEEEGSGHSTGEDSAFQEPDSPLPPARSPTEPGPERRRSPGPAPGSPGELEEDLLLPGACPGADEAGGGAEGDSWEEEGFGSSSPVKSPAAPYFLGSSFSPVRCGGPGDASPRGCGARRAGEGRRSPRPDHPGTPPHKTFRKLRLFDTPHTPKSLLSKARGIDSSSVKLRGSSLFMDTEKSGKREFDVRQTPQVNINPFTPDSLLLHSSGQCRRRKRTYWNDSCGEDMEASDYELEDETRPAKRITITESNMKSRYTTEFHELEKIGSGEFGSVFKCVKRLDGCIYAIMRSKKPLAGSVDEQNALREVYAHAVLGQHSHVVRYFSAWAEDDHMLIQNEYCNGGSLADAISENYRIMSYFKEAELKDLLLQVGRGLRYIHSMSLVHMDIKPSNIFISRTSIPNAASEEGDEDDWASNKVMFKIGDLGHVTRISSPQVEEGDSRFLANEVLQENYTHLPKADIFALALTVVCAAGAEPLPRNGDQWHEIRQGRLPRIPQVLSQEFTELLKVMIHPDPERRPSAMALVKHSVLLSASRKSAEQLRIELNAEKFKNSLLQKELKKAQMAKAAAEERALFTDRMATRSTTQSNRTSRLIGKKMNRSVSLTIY
Wee1 stab conf: Wee1 degradation inhibitors, confirmation, cell-based, HeLa, Wee1K328M-luciferase, luminescence, triplicate; shares compounds with Wee1 stabilizer; AID 1410, 2008; activation, % at 5 µM; 1,100 tested, 4% active; HeLa Luc-Wee1K328M degradation; vehicle 0%, proteasome-blocked wells 100%; in the data active = activation above about 8.9%
Numbers without * were called inactive; nt = no result shown. Most compounds without a hit are left out; they make up all but 1.4% or so of the library. Cut-off read from the data, not from the text of the source, unless noted: active = inhibition above about 40%.

SMILES	Bcl-2 Bim block	Bfl-1 Bim block	Bcl-XL Bim block	Bim-Bcl-W	Bcl-B Bim block	Wee1 stabilizer	Wee1 stab conf
COc1ccc(OC)c(-c2csc(NC(=O)Cc3cccs3)n2)c1	-3	-5	0	-2	-3	3	nt
Cc1ccc(C(=O)NC(C)CCc2ccccc2)cc1[N+](=O)[O-] (stereo not drawn)	-14	-22	-8	-3	-8	11*	nt
CCOC(=O)CSc1nc(-c2ccncc2)ccc1C#N	-2	0	-2	-2	-6	14*	2
Cc1cc(NC(=O)NN2CCOCC2)nn1-c1c(Cl)cccc1Cl	nt	nt	nt	nt	nt	3	nt
C#CCn1c(=O)cc(C)c2ccccc21	-4	-5	-1	1	-4	-2	nt
CCN(CC)CCN(C(=O)c1ccc(CN2CCCCC2)o1)C(C(=O)NC1CCCCC1)c1ccc(F)cc1 (stereo not drawn)	-4	-6	-2	-3	-3	11*	-2
Cc1ccccc1-n1cnnc1SCC(=O)Nc1cccnc1Cl	3	-2	0	1	0	15*	0
Cc1ccc(/C=N/NC(=O)CSc2nnc(-c3ccccc3)n2-c2ccc(Cl)cc2)o1	-1	1	-2	-3	-42	1	nt
CC(=O)c1cccc(NC(=O)C2CC(c3ccc(F)cc3)=NO2)c1 (stereo not drawn)	-14	-17	-10	-1	-12	26*	-3
Fc1ccc(-n2nnc(-c3cnc4ccccc4c3)n2)cc1	-5	-2	-3	-2	-6	8	nt
COc1ccc(C(=O)NCCCn2ccnc2)cc1[N+](=O)[O-]	nt	nt	nt	nt	nt	18*	-1
CCNS(=O)(=O)c1ccc2c(c1)n(C)c(=O)n2C	-5	-12	-2	0	-6	-1	nt
O=C(Nc1ccncc1)C1COc2ccccc2O1 (stereo not drawn)	-10	-14	-17	2	-2	1	nt
CCCN(CC(=O)Nc1cc(Cl)ccc1Cl)C(=O)/C=C/c1ccco1	9	1	16	14	10	1	nt
CCCCn1c(SCC(=O)NC2CCS(=O)(=O)C2)nc2cc(S(N)(=O)=O)ccc21 (stereo not drawn)	3	3	0	-1	7	0	nt
Cc1ccc(C)c(C(=O)NC(C)CCc2ccccc2)c1 (stereo not drawn)	-2	-5	0	0	-5	16*	-4
CCOC(=O)c1c(CN2CCN(Cc3ccccc3)CC2)n(C)c2cc(Br)c(OC)cc12	-9	-10	-6	3	-8	0	nt
CNC(=S)NCc1ccc2[nH]c3c(c2c1)CCCC3	0	0	1	2	-4	11*	0
C(=N\Nc1nccc(-c2cccnc2)n1)/c1ccccc1	nt	nt	nt	nt	nt	0	nt
COc1ccc(/C=C2/SC(=O)N(CCC(=O)Nc3ccc(C)cc3)C2=O)cc1OC	6	8	1	2	2	0	nt
S=C(NCc1ccc2c(c1)OCO2)NCc1ccc2c(c1)OCO2	1	1	0	-1	-5	12*	0
COc1ccc(CCNC(=O)C(C(=O)c2ccc(F)cc2)n2ccccc2=O)cc1OC (stereo not drawn)	6	11	0	2	3	-1	nt
Cc1ccc2nc(SCC(=O)Nc3cccc(S(=O)(=O)N(C)C)c3)[nH]c2c1	-4	-12	-18	-5	-14	9	nt
Cc1ccc(NC(=O)c2cccc(F)c2)cc1S(=O)(=O)N1CCCCCC1	-5	-4	-4	-1	-5	14*	0
Cn1nnnc1SCC(=O)C(C)(C)C	-1	-2	-2	-3	-4	1	nt
SMILES	Bcl-2 Bim block	Bfl-1 Bim block	Bcl-XL Bim block	Bim-Bcl-W	Bcl-B Bim block	Wee1 stabilizer	Wee1 stab conf
COC(=O)c1ccccc1NC(=O)C(C)Oc1ccccc1 (stereo not drawn)	-2	-1	-7	1	-4	17*	2
Cc1cccc(Cn2nc(C)cc2NC(=O)CCCn2ccc([N+](=O)[O-])n2)c1	-3	-7	-4	-1	-3	-2	nt
COc1ccc(-c2noc(CCCC(=O)Nc3ccc(C(N)=O)cc3)n2)cc1OC	nt	nt	nt	nt	nt	-3	nt
Cc1cccc(NC(=O)c2ccc(NCC3CCCO3)c([N+](=O)[O-])c2)n1 (stereo not drawn)	2	-3	1	3	0	11*	5
C/C=C/c1cc(CN2CCN(c3ccccc3)CC2)c(O)c(OC)c1	0	-3	0	0	-1	11*	-5
Cc1cccc(OCC(=O)O/N=C(\N)c2ccccn2)c1C	-5	-3	-4	-2	2	11*	4
CCN(CC)c1ccc(C(=O)Nc2cccc(F)c2)cc1	1	2	-1	0	0	14*	5
CCCC(=O)N1CCN(c2ccc(NC(=O)c3cccs3)cc2Cl)CC1	-3	-6	-2	1	-4	16*	-1
Cc1cc(OCc2nnc(SC(C)C(=O)O)n2Cc2ccccc2)ccc1Cl (stereo not drawn)	0	-7	-3	0	-3	18*	-1
O=C(/C=C/c1ccc(Cl)cc1)Nc1nccs1	-1	-2	0	4	-2	13*	0
COc1ccccc1N1CCN(/N=C/C=C\c2ccco2)CC1	0	7	0	0	-2	24*	2
CCCC(=O)O[C@]1(C(=O)CCl)[C@@H](C)C[C@H]2[C@@H]3CCC4=CC(=O)C=C[C@]4(C)[C@@]3(F)C(=O)C[C@@]21C	1	1	-3	-3	-5	2	nt
O=C(c1ccc(Cl)cc1)C1CCCN(C(=O)c2csnn2)C1 (stereo not drawn)	-4	-4	-2	-2	-1	16*	0
CCOC(=O)c1cnc2ccc(OCC)cc2c1NCc1ccccc1OC	-7	0	-4	-2	-3	3	nt
Cc1cc(C)n2nc(C(=O)Nc3cccnc3)nc2n1	-13	-10	-10	-2	-8	13*	-1
CCOC(=O)C(=O)N1CCN(c2cc3c(cc2[N+](=O)[O-])n(C)c(=O)n3C)CC1	1	-1	2	4	0	-1	nt
COc1ccc(OCCC(=O)N2CCOCC2)cc1	-5	-5	-3	-4	-3	12*	1
CC1=C(C)CS(=O)N(S(=O)(=O)c2ccccc2)C1 (stereo not drawn)	-7	0	-4	0	-14	11*	-1
CCN(CC)S(=O)(=O)c1ccc(C(=O)NCCc2ccccn2)cc1	-2	-6	-6	-5	-4	12*	9.3*
